High-throughput results from PubChem.
Most compounds without a hit are left out; they make up all but 5.4% or so of the library.
AHR act = activators of human aryl hydrocarbon receptor; activation, % at 5 µM; P35869; AHR-responsive luciferase reporter cells, luminescence; actives 2.5% (n = 320,000); in the data active means activation above about 47%;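 further: 0% = vehicle wells and 100% = reference agonist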
Target sequence (P35869 whole entry, looked up): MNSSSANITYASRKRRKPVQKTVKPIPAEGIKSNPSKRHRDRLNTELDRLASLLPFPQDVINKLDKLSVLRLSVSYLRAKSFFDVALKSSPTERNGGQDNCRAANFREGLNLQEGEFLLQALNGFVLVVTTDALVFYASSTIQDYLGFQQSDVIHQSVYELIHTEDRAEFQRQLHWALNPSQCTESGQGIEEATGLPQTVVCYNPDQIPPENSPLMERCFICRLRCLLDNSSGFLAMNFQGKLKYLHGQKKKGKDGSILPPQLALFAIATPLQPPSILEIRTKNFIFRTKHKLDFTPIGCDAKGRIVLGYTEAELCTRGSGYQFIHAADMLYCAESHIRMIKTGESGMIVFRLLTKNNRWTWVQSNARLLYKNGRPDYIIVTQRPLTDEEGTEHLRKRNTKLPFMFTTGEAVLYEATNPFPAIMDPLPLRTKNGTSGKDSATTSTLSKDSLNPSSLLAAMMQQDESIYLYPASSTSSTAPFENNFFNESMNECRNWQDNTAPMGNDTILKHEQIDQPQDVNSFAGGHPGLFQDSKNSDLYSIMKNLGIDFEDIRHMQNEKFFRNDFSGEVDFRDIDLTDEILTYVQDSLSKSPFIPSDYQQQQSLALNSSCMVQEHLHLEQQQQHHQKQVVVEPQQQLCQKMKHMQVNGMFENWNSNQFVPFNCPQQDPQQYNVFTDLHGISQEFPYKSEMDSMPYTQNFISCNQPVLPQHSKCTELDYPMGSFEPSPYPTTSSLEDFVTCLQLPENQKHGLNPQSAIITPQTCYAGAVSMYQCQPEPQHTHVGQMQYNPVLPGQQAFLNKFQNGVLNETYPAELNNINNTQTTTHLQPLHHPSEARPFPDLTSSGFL
FXN GAA850 act = frataxin GAA850 promoter activation | HEK293 lucGAA850 FXN promoter luciferase reporter, 24 h; percent of 10 µM SAHA response | activation, % at 6 µM | actives 0.56% (n = 360,000) | AID 540364;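 active means activation above the average of all compounds screened plus 3 SD, cutoff fixed separately per campaign, cut at about 7.5% in these data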;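 further: 0% = DMSO wells and 100% = 10 µM SAHA wells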
HSF1 inh = HSF1 inhibition. NIH3T3-HGL HSE-luciferase, MG132-induced, luminescence 8 h; hits give low values. activity change, negative = inhibition, % at 7.5 µM (by protocol). actives 0.77% (n = 300,000);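 active means more than half of replicate wells show activity change below -50%, luminescence cut by over half; inconclusive means some wells, but at most half, below -50%; inactive means no replicate well below -50%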;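 further: luciferase reports HSF-1 transcriptional activity via heat shock element; 0% = median of DMSO wells and -100% = zero luminescence signal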
HSF-1 act = increases HSF-1 driven luciferase reporter signal; activation, % at 9 µM; NIH3T3-HGL HSF-1 luciferase reporter, MG132, 8 h; 100% = twice DMSO control signal; actives 1.7% (n = 300,000);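 active means mean replicate activation of at least 50% with a set share of replicates each reaching 50%; inconclusive means only one of those two conditions met; inactive means mean below 50% and too few replicates reaching it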;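 further: 0% = median of the neutral control wells and 100% = twice that signal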
DAX1 inh = inhibits human nuclear receptor DAX1 | P51843 | HEK293 Gal4-DAX1 luciferase reporter, luminescence | inhibition, % at 6.75 µM | actives 0.99% (n = 340,000) | AID 504766;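 active means inhibition above the mean over all tested compounds plus 3 SD, cut at about 4.2% in these data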;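 further: 0% = DAX1-transfected cells with DMSO and 100% = empty-vector control cells with DMSO; inhibition shows as a rise in luminescence from relieved DAX1 repression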
AHR act cf = human AHR activation, confirmation; shares compounds with AHR act; human cells, AHR-responsive luciferase reporter, luminescence; activation, % at 9 µM; actives 87% (n = 2,300); in the data active means activation above about 49%;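 further: HepG2 hepatoma cells carrying a DRE-driven firefly luciferase reporter; 0% = vehicle wells and 100% = reference agonist wells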
PXR act counter = counter-screen for AHR activators: human PXR activators; shares compounds with AHR act; cell-based PXR reporter, luciferase luminescence; activation, % at 11.6 µM; actives 88% (n = 2,300); in the data active means activation above about 11%;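 further: human hepatoma DPX-2 cells expressing full-length human PXR; 0% = DMSO and 100% = reference agonist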
* = called active by the depositor.

Screening COc1ccc(CNC2CC(C)N(C)CC2C)cc1OC (stereo unspecified) returned AHR act -2, FXN GAA850 act 1, HSF1 inh -6, HSF-1 act -2 and DAX1 inh 1.
`COc1ccc(C(=O)Nn2c(C)nc3ccccc3c2=O)cc1` gave AHR act 1, FXN GAA850 act 0, HSF1 inh -2, HSF-1 act -17 and DAX1 inh -2.
For O=C(Nc1ccc2c(c1)OCO2)c1ccc(Cl)s1 the results were AHR act 113*, FXN GAA850 act 4, HSF1 inh 32, HSF-1 act inconclusive, DAX1 inh 0, AHR act cf 85* and PXR act counter 34*.
`Cc1ccc2oc(=O)n(CC(=O)OC(C)C)c2c1` gave AHR act -3, FXN GAA850 act 0, HSF1 inh 1, HSF-1 act -1 and DAX1 inh 2.
For Cc1cccc(C(=O)Nc2cccc(NC(=O)c3ccccc3)c2)c1 the results were AHR act 20, FXN GAA850 act 2, HSF1 inh 2, HSF-1 act 4 and DAX1 inh -2.
For Cc1cc(C(F)(F)F)nc(-n2cc(-c3cccc(N)c3)nn2)n1 the results were AHR act 8, FXN GAA850 act 2, HSF1 inh -3, HSF-1 act -5 and DAX1 inh -1.
Screening O=C(/C=C/c1ccc(Cl)c([N+](=O)[O-])c1)Nc1ccc(N2CCCC2)cc1 returned AHR act 84*, FXN GAA850 act 2, HSF1 inh -1, HSF-1 act 10, DAX1 inh -2, AHR act cf 95* and PXR act counter 18*.
For Cc1cc(NC(=O)c2c(F)cccc2Cl)n(-c2nc3ccccc3[nH]2)n1 the results were AHR act 6, FXN GAA850 act -1, HSF1 inh -9, HSF-1 act -20 and DAX1 inh 1.
For CCOc1ccc(NC(=S)N(CCc2c(C)[nH]c3ccc(C)cc23)Cc2ccco2)cc1 the results were AHR act 86*, FXN GAA850 act -4, HSF1 inh 3, HSF-1 act -1, DAX1 inh 1, AHR act cf 67* and PXR act counter 91*.
`CN1C(=O)/C(=C/c2ccccc2OCc2ccccc2F)NC1=S` gave AHR act 93*, FXN GAA850 act 0, HSF1 inh 7, HSF-1 act 10, DAX1 inh 0, AHR act cf 79* and PXR act counter 85*.
For Cc1ccc(CN2CCN(C(=O)CC(C)C)CC2)cc1 the results were AHR act 1, FXN GAA850 act 1, HSF1 inh -6, HSF-1 act 3 and DAX1 inh -1.
For Cc1cnc(NC(=O)c2c(Cl)cnn2C)s1 the results were AHR act 88*, FXN GAA850 act -1, HSF1 inh 7, HSF-1 act -16, DAX1 inh 1 and AHR act cf 93*.
`O=C(Nc1ncc2c(n1)-c1ccccc1OC2)c1cccc([N+](=O)[O-])c1` gave AHR act 20, FXN GAA850 act 1, HSF1 inh 0, HSF-1 act -16 and DAX1 inh 0.
Screening COc1ccc(NC(=O)COC(=O)c2ccc3ccccc3n2)cc1 returned AHR act 22, FXN GAA850 act 0 and DAX1 inh 0.
Fc1ccc(Nc2cccc3nccnc23)cc1 was read as AHR act 137*, FXN GAA850 act 5, HSF1 inh 1, HSF-1 act 3, DAX1 inh 0, AHR act cf 58* and PXR act counter 13*.
Cc1ccc(Nc2ncccc2C(N)=O)cc1 was read as AHR act 151*, FXN GAA850 act 5, HSF1 inh 29, HSF-1 act 44, DAX1 inh 2 and AHR act cf 133*.
For CCc1ccc2oc(-c3cc(N=Cc4cccc(OC)c4O)ccc3O)nc2c1 the results were AHR act 125*, HSF1 inh -7, HSF-1 act -4, AHR act cf 113* and PXR act counter 9.
`COc1ccccc1-c1cn(-c2ccccc2)c(=S)[nH]1` gave AHR act 112*, FXN GAA850 act 0, HSF1 inh 2, HSF-1 act -4, DAX1 inh -1, AHR act cf 109* and PXR act counter 105*.
Screening O=C1NC(c2ccc(Br)cc2)Nc2ccccc21 (stereo unspecified) returned AHR act 80*, FXN GAA850 act -3, HSF1 inh 23, HSF-1 act 38, DAX1 inh 4, AHR act cf 62* and PXR act counter 22*.
COc1c2occc2c(OC)c2c(=O)cc(C(F)(F)F)oc12 was read as AHR act 84*, FXN GAA850 act -1, HSF1 inh -10, HSF-1 act 17, DAX1 inh 0, AHR act cf 86* and PXR act counter 22*.
Screening O=C1c2ccccc2NC(c2ccc(Br)s2)N1O (stereo unspecified) returned AHR act 80*, HSF1 inh -3, HSF-1 act 34, AHR act cf 81* and PXR act counter 25*.
`O=C(NCCc1ccccc1)c1n[nH]c2ccccc12` gave AHR act 101*, FXN GAA850 act 4, HSF1 inh 35, HSF-1 act 59*, DAX1 inh 1, AHR act cf 103* and PXR act counter 71*.
Cc1cccc(NC(=O)CCc2ccc(N3C(N)=NC(N)=NC3(C)C)cc2)c1 was read as FXN GAA850 act -1 and DAX1 inh 0.
For CC(C)CC(OC(=O)c1ccc(Cl)nc1)C(=O)NC1CCCC1 (stereo unspecified) the results were AHR act -2, FXN GAA850 act -1, HSF1 inh 2, HSF-1 act 4 and DAX1 inh 0.
`Cc1cc(S(=O)(=O)N2CCCC(C(=O)Nc3ccc(C(=O)O)cc3)C2)ccc1Cl` (stereo unspecified) gave AHR act 2, FXN GAA850 act 0, HSF1 inh -4, HSF-1 act -8 and DAX1 inh 0.
`Cc1ccc(S(=O)(=O)NN=C2CCc3ccccc32)cc1` gave FXN GAA850 act 2 and DAX1 inh 1.
Screening COc1ccc(S(=O)(=O)N2CCN(Cc3ccco3)CC2)cc1 returned AHR act 2, FXN GAA850 act 0, HSF1 inh 0, HSF-1 act -13 and DAX1 inh 4.
CCOC(=O)c1c(-c2ccc(C)cc2)csc1NC1=NS(=O)(=O)c2ccccc21 was read as AHR act -1, FXN GAA850 act 3, HSF1 inh -5, HSF-1 act 10 and DAX1 inh 0.
